Source: PubChem BioAssay (NCI)
The panel holds about 83,000 compounds, 20% with a hit somewhere; the sample as a whole holds those more often.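 Single-concentration screen, 48 h exposure, 96-well plates. Endpoint: percent growth. Below 10 = active.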 The source made the active and inactive calls.

Experiments:
Assay in all cases: NCI-60 one-dose screen, 48 h (100 = growth as untreated, 0 = no growth, -100 = all killed)
Conditions in all cases: 10 µM unless noted
[1] = test system: NCI-H23 lung
[2] = test system: NCI-H226 lung
[3] = test system: NCI-H322M lung
[4] = test system: HOP-62 NSCLC
[5] = test system: NCI-H460 lung
[6] = test system: HOP-92 NSCLC
[7] = test system: NCI-H522 lung
[8] = test system: A549/ATCC NSCLC
[9] = test system: 786-0 renal
[10] = test system: COLO 205 colon
[11] = test system: DU-145 prostate
[12] = test system: K-562 leukemia
[13] = test system: MALME-3M melanoma
[14] = test system: MDA-MB-231 breast
[15] = test system: RXF 393 renal
[16] = test system: SF-268 CNS
[17] = test system: SF-295 CNS
[18] = test system: SF-539 CNS
[19] = test system: UACC-257 melanoma
[20] = test system: M14 melanoma

Measured: growth

CN1CCN(C(=S)S)CC1
inactive: [1] 104% | [2] 109% | [3] 129% | [4] 108% | [5] 116% | [6] 104% | [7] 94.5% | [8] 94% | [9] 105% | [10] 80.9% | [11] 102% | [12] 73.5% | [13] 143% | [14] 106% | [15] 130% | [16] 102% | [17] 127% | [18] 104% | [19] 105% | [20] 105%

NC(=O)OCCO
inactive: [1] 99.3% | [2] 99.5% | [3] 97% | [4] 105% | [5] 110% | [6] 102% | [7] 96.1% | [8] 99.7% | [9] 95% | [10] 113% | [11] 104% | [12] 82.9% | [13] 84.7% | [14] 109% | [15] 110% | [16] 97.7% | [17] 106% | [18] 108% | [19] 95.6% | [20] 94.6%

CN(C)CCOC(=O)Nc1ccc(Cc2ccc(NC(=O)OCCN(C)C)cc2)cc1
active: [12] -30.1% [100 µM] | [18] -66.5% [100 µM] | [19] -61.6% [100 µM] | [20] -38.6% [100 µM]
inactive: [1] 94.1% [100 µM] | [2] 111% [100 µM] | [3] 96.8% [100 µM] | [4] 97.7% [100 µM] | [5] 92% [100 µM] | [6] 32.7% [100 µM] | [7] 85.2% [100 µM] | [8] 75.8% [100 µM] | [9] 60.1% [100 µM] | [10] 84.2% [100 µM] | [11] 86.3% [100 µM] | [13] 69.1% [100 µM] | [14] 65.8% [100 µM] | [15] 32.2% [100 µM] | [16] 90.3% [100 µM] | [17] 87.6% [100 µM]

Nc1ccn(C2OC(CO)C(O)C2F)c(=O)n1 (stereo not given)
inactive: [1] 83.7% | [2] 101% | [3] 107% | [4] 63.5% | [5] 70.1% | [6] 78.3% | [7] 51.4% | [8] 68% | [9] 79.9% | [10] 65.1% | [11] 89.4% | [12] 83.7% | [13] 73% | [14] 89.2% | [15] 100% | [16] 86.3% | [17] 98.6% | [18] 92.2% | [19] 95.1% | [20] 65.4%

CN(C(=S)S(=O)(=O)C12CC3CC(CC(C3)C1)C2)c1ccccc1
inactive: [1] 97.5% | [2] 93.3% | [3] 114% | [4] 116% | [5] 110% | [6] 71.2% | [7] 46.1% | [8] 95.1% | [9] 89.8% | [10] 88.5% | [11] 95.3% | [12] 72% | [13] 108% | [14] 88.9% | [15] 111% | [16] 94.5% | [17] 105% | [18] 97.6% | [19] 87.3% | [20] 107%

Nc1ccc(F)c(Cl)c1F
inactive: [1] 103% | [2] 91.3% | [3] 110% | [4] 112% | [5] 101% | [6] 80% | [7] 108% | [8] 113% | [9] 101% | [10] 118% | [11] 111% | [12] 100% | [13] 107% | [14] 101% | [15] 97.1% | [16] 106% | [17] 107% | [18] 103% | [19] 118% | [20] 97.2%

C/C(Cc1ccccc1)=N\O
inactive: [1] 109% | [2] 112% | [3] 110% | [4] 118% | [5] 107% | [6] 84% | [7] 106% | [8] 103% | [9] 102% | [10] 116% | [11] 109% | [12] 88.6% | [13] 110% | [14] 113% | [15] 112% | [16] 101% | [17] 117% | [18] 108% | [19] 107% | [20] 105%

O=S(=O)(OCCOS(=O)(=O)c1ccccc1)c1ccccc1
inactive: [1] 95% | [2] 87.6% | [3] 97.6% | [4] 94.9% | [5] 97.6% | [6] 99.5% | [7] 90.5% | [8] 93.3% | [9] 93.5% | [10] 112% | [11] 100% | [12] 96.4% | [13] 86% | [14] 111% | [15] 96% | [16] 92.6% | [17] 102% | [18] 102% | [19] 97.2% | [20] 92.3%

O=C1CSc2ccccc2N1
inactive: [1] 99.8% | [2] 111% | [3] 109% | [4] 101% | [5] 107% | [6] 83.9% | [7] 104% | [8] 96.5% | [9] 117% | [10] 108% | [11] 116% | [12] 122% | [13] 108% | [14] 115% | [15] 120% | [16] 104% | [17] 110% | [18] 129% | [19] 101% | [20] 113%

Oc1ccc2ccccc2c1CN1CCOCC1
inactive: [1] 104% | [2] 105% | [3] 112% | [4] 122% | [5] 115% | [6] 102% | [7] 110% | [8] 99.7% | [9] 109% | [10] 106% | [11] 124% | [12] 118% | [13] 121% | [14] 109% | [15] 128% | [16] 102% | [17] 110% | [18] 81.4% | [19] 120% | [20] 98%

O=[N+]([O-])c1c(O)c(CNCCCO)cc(CNCCCO)c1O
inactive: [1] 106% | [2] 101% | [3] 99.5% | [4] 106% | [5] 119% | [6] 90.8% | [7] 121% | [8] 95.4% | [9] 118% | [10] 120% | [11] 132% | [12] 95.9% | [13] 109% | [14] 99.8% | [15] 99.7% | [16] 118% | [17] 106% | [18] 94.6% | [19] 108% | [20] 107%

CC1CCC(C)(C)c2ccccc21 (stereo not given)
inactive: [1] 97.2% | [2] 90% | [3] 98.9% | [4] 99.9% | [5] 109% | [6] 116% | [7] 93.6% | [8] 98.2% | [9] 101% | [10] 104% | [11] 110% | [12] 115% | [13] 100% | [14] 94.6% | [15] 109% | [16] 104% | [17] 89.2% | [18] 97.2% | [19] 100% | [20] 95.7%

CCOC(=O)c1c(C)[nH]c(C)c1C=O
inactive: [1] 98.8% | [2] 99.6% | [3] 102% | [4] 86.9% | [5] 99.8% | [6] 81.9% | [7] 93.7% | [8] 67.3% | [9] 91.8% | [10] 110% | [11] 114% | [12] 94.7% | [13] 108% | [14] 93% | [15] 114% | [16] 101% | [17] 103% | [18] 98.9% | [19] 69.4% | [20] 100%

CCCCCCCCCCCCSC1=C(Cl)C(=O)C(OC)=C(OC)C1=O
active: [7] -63.3%
inactive: [1] 43.7% | [2] 74.6% | [3] 75.8% | [4] 75.2% | [5] 18.2% | [6] 57.9% | [8] 29.4% | [9] 65.6% | [10] 55.4% | [11] 60.2% | [12] 28.2% | [13] 12.5% | [14] 55.5% | [15] 34.1% | [16] 46.1% | [17] 38.3% | [18] 41.5% | [19] 26.8% | [20] 64.1%

Nc1cc(F)ccc1[N+](=O)[O-]
inactive: [1] 103% | [2] 95.9% | [3] 92.6% | [4] 110% | [5] 103% | [6] 89.5% | [7] 106% | [8] 116% | [9] 94.1% | [10] 116% | [11] 117% | [12] 114% | [13] 108% | [14] 105% | [15] 94.3% | [16] 111% | [17] 108% | [18] 101% | [19] 118% | [20] 94.4%
